Compounds with a hit are over-represented: about 5.7% of the library has one in this group of screens.
B2AR arrestin: recruits beta-arrestin to the human beta2-adrenergic receptor. beta-arrestin recruitment to beta2AR, cell-based reporter. Potency, µM (doses to about 46.1 µM), for the others: at the top dose activation, actives largely listed as activators. 330,000 compounds, 0.02% hits. AID 492947;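 note: 0% = DMSO controls and full agonism = EC100 isoproterenol or metaproterenol; nearly all actives have a fitted effect of over 65% in size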
Target sequence (P07550 whole entry, looked up): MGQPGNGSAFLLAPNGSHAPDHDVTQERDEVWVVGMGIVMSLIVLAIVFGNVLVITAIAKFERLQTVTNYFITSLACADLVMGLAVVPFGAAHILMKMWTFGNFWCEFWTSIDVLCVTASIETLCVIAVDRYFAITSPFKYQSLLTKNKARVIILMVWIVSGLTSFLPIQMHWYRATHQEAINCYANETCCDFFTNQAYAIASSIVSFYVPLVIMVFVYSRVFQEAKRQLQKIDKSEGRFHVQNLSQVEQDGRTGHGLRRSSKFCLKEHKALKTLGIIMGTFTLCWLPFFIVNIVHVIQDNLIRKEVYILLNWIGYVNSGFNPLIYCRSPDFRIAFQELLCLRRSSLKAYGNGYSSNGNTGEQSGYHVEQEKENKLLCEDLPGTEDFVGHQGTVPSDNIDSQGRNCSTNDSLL
RORgamma inh: inhibitors of mouse ROR gamma transcriptional activity. P51450. Drosophila S2 Gal4-RORgamma UAS-luciferase reporter, 20 h. Potency, µM (top dose mostly 53.6 µM), for inactives: top-dose activity change, negative = inhibition, most hits filed as inhibitors. 310,000 compounds, 5.4% hits; note: nearly all actives have a fitted effect of over 60% in size
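Using a luciferase readout, inhibitors were identified by reduced reporter activity in Drosophila cells coexpressing a copper-inducible Gal4–ROR gamma fusion and UAS-driven Photinus luciferase, incubated 20 hr after 700 uM copper sulfate.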
NPSR antagonist: blocks cAMP signaling of the human neuropeptide S receptor; Potency, µM (doses to about 38.3 µM), inactives show at the top dose activity change, negative = inhibition, most hits filed as inhibitors; CHO-NPSR cells, cAMP TR-FRET, antagonist mode; Q6W5P4; 220,000 compounds, 1% hits; note: nearly all actives have a fitted effect of over 50% in size
Gal4-VP16 FLuc: inhibits Gal4-VP16 luciferase reporter, ROR gamma counter-screen; AID 2546; Drosophila S2 Gal4-VP16 UAS-luciferase, luminescence, 20 h; 310,000 compounds, 3.5% hits; Potency, µM (top dose mostly 53.6 µM), for the others: top-dose activity, negative = inhibition, actives largely listed as inhibitors;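 note: Gal4-VP16 expression switched on by copper sulfate through the metallothionein promoter; nearly all actives have a fitted effect of over 50% in size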
* marks the source's active call; other numbers are inactive results; [ ] = another dose, or the depositor's remark. Calls come from the whole dose curve; as a rule, active = well fitted curve in the direction sought with a large enough effect; inconclusive = small, poorly fitted or top-dose-only effect, or another doubt; inactive = no such curve, though single readings can be large; an effect the other way counts as inactive or inconclusive. Unless noted, % is set by controls: 0 for no effect and ±100 for the full control effect; potency is the fitted concentration of half-maximal effect.

`C[C@H]1CC[C@H]2C(=O)N3[C@H](c4ccc(Br)cc4)[C@@H](C)CC[C@H]3C(=O)N2[C@@H]1c1ccc(Br)cc1` gave RORgamma inh 3%[10 µM] and Gal4-VP16 FLuc -10%[10 µM].
Cc1cc(C)cc(OCCCn2ccnc2)c1 was read as B2AR arrestin 0%.
CCOc1ccc(N=C(NN)c2ccc3ccccc3n2)cc1 was read as B2AR arrestin -1%, RORgamma inh 10µM*, NPSR antagonist -7% and Gal4-VP16 FLuc inconclusive.
CC[C@@H](C)[C@H](CN[C@H](CNC)C(C)C)NC[C@@H](C)c1ccc(CC(C)C)cc1 was read as B2AR arrestin 1%, RORgamma inh 10µM* and Gal4-VP16 FLuc inconclusive.
COc1cc2c(cc1OC)C(=O)N(C)CC2 was read as B2AR arrestin -1%, RORgamma inh 8%, NPSR antagonist -17% and Gal4-VP16 FLuc 5%.
`COc1ccc(NC(=O)C/C(C)=N/NC(=O)C(=O)NC2CCCCC2)c(OC)c1` gave B2AR arrestin 0%, RORgamma inh 0%, NPSR antagonist 8% and Gal4-VP16 FLuc -1%.
For COc1ccc(NC(=S)NC2CCCCCC2)c(OC)c1 the results were B2AR arrestin -2%, RORgamma inh 3.2µM*, NPSR antagonist 3% and Gal4-VP16 FLuc 7.1µM*.
`O=C(O)C1Cc2[nH]cnc2C(c2ccccc2O)N1` (stereo not drawn) gave B2AR arrestin 0%, RORgamma inh -5%, NPSR antagonist 10% and Gal4-VP16 FLuc -4%.
`Cc1ccc(C(=O)Sc2cccccc2=O)cc1` gave B2AR arrestin 0%, RORgamma inh 1.8µM* and Gal4-VP16 FLuc 2.2µM*.
`CC(NS(=O)(=O)c1cc2c3c(c1)CCC(=O)N3CCC2)c1ccccc1` (stereo not drawn) gave B2AR arrestin 0%.
COc1ccc(CC(=O)Nc2nn(C)c3nc4c(C)cccc4cc23)cc1 was read as B2AR arrestin 0%, RORgamma inh -10%, NPSR antagonist -17% and Gal4-VP16 FLuc -4%.
Screening O=C(N/N=C/c1ccsc1)c1cc(-c2ccncc2)nc2ccccc12 returned B2AR arrestin 0%, RORgamma inh 11µM*, NPSR antagonist 15% and Gal4-VP16 FLuc -13%.
For O=S(=O)(c1ccc(NC(=S)N/N=C/c2cccc(Oc3ccccc3)c2)cc1)N1CCOCC1 the results were B2AR arrestin 0%, RORgamma inh 0.89µM*, NPSR antagonist -16% and Gal4-VP16 FLuc -7%.
NC(=S)N/N=C/c1coc2cc(Br)ccc2c1=O was read as B2AR arrestin -1%, RORgamma inh -5%, NPSR antagonist -26% and Gal4-VP16 FLuc 6%.
For CN(C)c1ccc(NC(=O)c2ccc(Cn3cc([N+](=O)[O-])cn3)cc2)cc1 the results were B2AR arrestin 0%, RORgamma inh inconclusive, NPSR antagonist -16% and Gal4-VP16 FLuc -5%.
`S=C(NCc1ccco1)Nc1ccccc1Cl` gave B2AR arrestin 0%, RORgamma inh 10µM*, NPSR antagonist -16% and Gal4-VP16 FLuc 16%.
Screening Cc1c(Cl)cccc1NC(=S)Nc1ccc(S(=O)(=O)Nc2ncccn2)cc1 returned B2AR arrestin 4%.
`Oc1ccccc1-c1cc(-c2ccccc2Cl)[nH]n1` gave RORgamma inh 4.5µM*, NPSR antagonist -15%[46.1 µM] and Gal4-VP16 FLuc inconclusive.
Cc1noc(/C=C/c2cccnc2)c1[N+](=O)[O-] was read as B2AR arrestin 0%, RORgamma inh 10µM* and Gal4-VP16 FLuc 16µM*.
Screening Cc1cccc(C)c1NC(=S)NCCc1ccccn1 returned B2AR arrestin -1%, RORgamma inh 1.4µM*, NPSR antagonist 13% and Gal4-VP16 FLuc 2.8µM*.
Cc1ccc(C(=O)Nc2ccc(S(=O)(=O)NCc3ccco3)cc2)cc1 was read as B2AR arrestin 0%, RORgamma inh -5%, NPSR antagonist -12%[46.1 µM] and Gal4-VP16 FLuc -15%.
`Cc1cc(NC(=O)CSc2nc(-c3ccccc3)c(C#N)c(=O)[nH]2)no1` gave B2AR arrestin 0%, RORgamma inh 0%, NPSR antagonist 7.9µM* and Gal4-VP16 FLuc -5%.
`CSCC[C@H](NC(=O)[C@H](CC(C)C)NC(=O)[C@H](CO)NC(=O)[C@H](CCC(=O)O)NC(=O)[C@H](CC(C)C)NC(=O)[C@H](Cc1ccc(O)cc1)NC(=O)[C@H](CCCCN)NC(=O)[C@H](CCCCN)NC(=O)[C@H](C)NC(=O)[C@H](CO)NC(=O)[C@H](CC(C)C)NC(=O)[C@H](CCC(N)=O)NC(=O)CNC(=O)[C@H](CC(C)C)NC(=O)[C@H](CC(C)C)NC(=O)[C@H](CCCCN)NC(=O)[C@H](CO)NC(=O)[C@H](Cc1ccccc1)NC(=O)[C@H](CC(=O)O)NC(=O)[C@H](CO)NC(=O)[C@@H](NC(=O)[C@H](Cc1ccccc1)NC(=O)[C@@H](NC(=O)CNC(=O)[C@H](CC(=O)O)NC(=O)[C@H](C)NC(=O)[C@@H](N)Cc1cnc[nH]1)C(C)C)[C@@H](C)O)C(N)=O` gave RORgamma inh -5% and Gal4-VP16 FLuc -2%.
`COc1ccc([N+](=O)[O-])cc1N(CC(=O)NCCC1=CCCCC1)S(C)(=O)=O` gave B2AR arrestin -1%, RORgamma inh 25%, NPSR antagonist -3% and Gal4-VP16 FLuc 4%.
O=C(c1ccccc1)c1c[nH]c2ccccc12 was read as B2AR arrestin 0%, RORgamma inh inconclusive and Gal4-VP16 FLuc 23%.
For c1ccc(-c2nnc(CSc3ccc4c(c3)OCCO4)o2)cc1 the results were B2AR arrestin 0%, RORgamma inh 36%, NPSR antagonist -7% and Gal4-VP16 FLuc -2%.
Screening O=C(COC(=O)Cn1cnc2ccccc21)Nc1cc2c(cc1Cl)C(=O)c1ccccc1C2=O returned B2AR arrestin 0%, RORgamma inh 2.8µM*, NPSR antagonist -7% and Gal4-VP16 FLuc inconclusive.
Screening COc1ccc(Nc2nc(-c3ccncc3)nc3ccccc23)cc1 returned B2AR arrestin 0%, RORgamma inh -6% and Gal4-VP16 FLuc -15%.
`CCOc1cc(-c2noc(N)c2C#N)cc(OCC)c1OCC` gave B2AR arrestin -1%, RORgamma inh 11µM*, NPSR antagonist -12%[46.1 µM] and Gal4-VP16 FLuc inconclusive.
CCCCN(c1ccccc1)S(=O)(=O)c1cccc2cccnc12 was read as B2AR arrestin 0%, RORgamma inh -35%, NPSR antagonist -11% and Gal4-VP16 FLuc 14µM*.
Screening COC(=O)c1cc(=O)n(CCc2ccccc2)c(=Nc2ccc(F)cc2)s1 returned B2AR arrestin 0%, RORgamma inh 8.9µM*, NPSR antagonist 10µM* and Gal4-VP16 FLuc -28%.
Cn1ccnc1SCC(=O)c1cccc(Br)c1 was read as B2AR arrestin 0%, RORgamma inh -3%, NPSR antagonist -13%[46.1 µM] and Gal4-VP16 FLuc -2%.
For NC(=S)c1ccc[n+]([C@@H]2O[C@@H](COP(=O)([O-])OP(=O)(O)OC[C@H]3O[C@@H](n4cnc5c(N)ncnc54)[C@H](OP(=O)(O)O)[C@H]3O)C(O)C2O)c1 (stereo partly drawn) the results were NPSR antagonist -7%[46.1 µM].
`COc1cc(COCC(O)CN2C(C)CCCC2C)cc(OC)c1OC` (stereo not drawn) gave B2AR arrestin -1%, RORgamma inh -3% and Gal4-VP16 FLuc -7%.
Screening CCc1nnc(NC(=O)c2ccc(OC)cc2OC)s1 returned B2AR arrestin 0%, RORgamma inh 6.3µM*, NPSR antagonist -15%[46.1 µM] and Gal4-VP16 FLuc 10µM*.

Assay outcomes as filed in PubChem BioAssay.
